Results filed as inconclusive are left out. Activity calls are given as the source filed them. Rule for the calls, unless noted: active = hit-call score of the fitted dose curve at least 0.9, where 1 is the maximum; inactive = score below 0.9.

Chain of X-box-binding protein 1 (Homo sapiens) (P17861 whole entry, looked up): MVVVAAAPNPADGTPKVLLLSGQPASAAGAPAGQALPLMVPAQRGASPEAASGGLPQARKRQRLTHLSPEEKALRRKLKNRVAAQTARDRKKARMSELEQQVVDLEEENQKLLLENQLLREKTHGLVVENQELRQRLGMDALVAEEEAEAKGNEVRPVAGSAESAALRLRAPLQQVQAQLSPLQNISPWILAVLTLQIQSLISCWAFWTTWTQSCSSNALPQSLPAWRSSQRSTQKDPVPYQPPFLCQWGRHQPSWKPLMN
Chain of Steroid hormone receptor ERR1 (Homo sapiens) (P11474 whole entry, looked up, the tested form may be a part): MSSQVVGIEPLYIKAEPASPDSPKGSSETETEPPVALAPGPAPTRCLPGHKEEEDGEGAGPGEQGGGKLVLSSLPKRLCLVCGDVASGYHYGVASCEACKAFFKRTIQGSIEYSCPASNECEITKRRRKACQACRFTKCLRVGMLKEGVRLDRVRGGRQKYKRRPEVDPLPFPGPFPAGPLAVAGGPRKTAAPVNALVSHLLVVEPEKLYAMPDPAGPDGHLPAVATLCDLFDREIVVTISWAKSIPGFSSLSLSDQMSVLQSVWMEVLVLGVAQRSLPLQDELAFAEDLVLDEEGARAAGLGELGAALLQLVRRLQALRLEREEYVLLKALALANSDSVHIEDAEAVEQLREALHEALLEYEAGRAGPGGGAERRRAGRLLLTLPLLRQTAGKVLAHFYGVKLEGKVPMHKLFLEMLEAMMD

The target of one test is Steroid hormone receptor ERR1 (Homo sapiens) (UniProt P11474). Description: ATG_ERRa_TRANS: Attagene TRANS-FACTORIAL HepG2 Assay for human Estrogen-Related Receptor alpha (ERRa) (AID 2282971; active = hit-call score of the fitted dose curve at least 0.9, where 1 is the maximum). To be noted: HepG2 Attagene TRANS reporter, ERRa transactivation. A digest of the protocol:
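HepG2 cells transiently transfected with multiplexed GAL4-UAS reporter units reading chimeric ERRa-Gal4 activity; 24 h compound exposure. Reporter mRNA measured by RT-PCR, 6-FAM labelling, HpaI digest and capillary electrophoresis; gain of signal fitted versus DMSO baseline.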
As to `CCOC(=O)c1ccc(C)cc1`, the outcome was inactive.

As to `CCCCCCCC(=O)OCC`, the outcome was inactive.

With `COC(=O)CC(C)CCC=C(C)C` (stereo not given), the compound was called inactive.

Turning to `CC(C)(CO)COC(=O)C(C)(C)CO`, the call was inactive.

On to `CC(C)(C)C1CCC(=O)CC1`, for which the call was inactive.

In the case of `CCN(CC)c1cccc(C)c1`, the result was inactive.

As to `Fc1ccc(Br)cc1`, the compound was classed as inactive.

Consider `COC(OC)(C(=O)c1ccccc1)c1ccccc1`, for which the result was inactive.

For `CCc1cccc(C)c1N`, the compound was called inactive.

`CCCCOCCOCCOC(C)=O`: the compound was classed as inactive.

For the compound `CCCCC(CC)COS(=O)(=O)O` (stereo not given), the call was inactive.

Consider `CCC[Si](OC)(OC)OC`, for which the compound was classed as inactive.

For `CCCCC(CC)COC(=O)/C=C/c1ccc(OC)cc1` (stereo not given), the call was inactive.

As for `CCCCCCCCCCCCCCCCCCOS(=O)(=O)O`, the call was inactive.

`COc1ccc(C(=O)/C(Br)=C\C(=O)O)cc1`: the call was inactive.

With `CCCCCCOc1ccc(N)cc1`, the compound was called inactive.

With `OCCCc1ccccc1`, the compound was classed as inactive.

Regarding `C=C(C)C1CC=C(C)C(OC(C)=O)C1` (stereo not given), the call was inactive.

Turning to `CCCCCCOC(=O)CCCCC(=O)OCCCCCC`, the compound was classed as inactive.

For `Cc1ccc(S(=O)(=O)N=C=O)cc1`, the compound was classed as inactive.

As for `CC(C)(O)Cc1ccccc1`, the compound was called inactive.

On to `CCOC(=O)/C=C\C(=O)OCC`, for which the compound was called inactive.

Regarding `COc1nccnc1CC(C)C`, the call was inactive.

With `CCOC(=O)C1=NN(c2ccc(Cl)cc2Cl)C(C)(C(=O)OCC)C1` (stereo not given), the compound was called inactive.

For the compound `Nc1ccc(O)c([N+](=O)[O-])c1`, the outcome was inactive.

On to `C=C(C)C(=O)OCCOC(=O)C(=C)C`, for which the call was inactive.

Another test has as its target X-box-binding protein 1 (Homo sapiens) (UniProt P17861). The experiment in a line: ATG_Xbp1_CIS: Attagene CIS-FACTORIAL HepG2 Assay for human X-box Binding Protein 1 (XBP1) (AID 2282972). To be noted: HepG2 XBP1 cis-element reporter, Attagene multiplex; actives raise or lower the signal. The procedure, abridged:
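After a 24-hour chemical exposure of HepG2 cells carrying cis-regulated reporters, reporter mRNA levels are assessed. Quantification uses RT-PCR, 6-FAM labelling and capillary electrophoresis. Gain- or loss-of-signal is fitted against DMSO.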
Regarding `CCOC(=O)c1ccc(C)cc1`, the compound was classed as inactive.

As for `c1ccc(Nc2cccc3ccccc23)cc1`, the AC50 (usually the concentration giving half of the maximal activity seen) is 53.5 µM (active).

Take `CCCCCCCC(=O)OCC`: the call was inactive.

With `COC(=O)CC(C)CCC=C(C)C` (stereo not given), the outcome was inactive.

Regarding `CC(C)(CO)COC(=O)C(C)(C)CO`, the result was inactive.

Regarding `C[Si](C)(C)N[Si](C)(C)C`, the compound was called inactive.

As to `C=CC(C)(CCC=C(C)C)OC(=O)C=Cc1ccccc1` (stereo not given), the result was inactive.

As to `[Cl][Eu]([Cl])[Cl]`, the compound was classed as inactive.

Take `CC(C)(C)C1CCC(=O)CC1`: the call was inactive.

As to `Fc1ccc(Br)cc1`, the outcome was inactive.

For `CCCc1ccc(O)c(OC)c1`, the result was inactive.

On to `COC(OC)(C(=O)c1ccccc1)c1ccccc1`, for which the compound was called inactive.

With `CCc1cccc(C)c1N`, the compound was classed as inactive.

Turning to `CCCCC(CC)COS(=O)(=O)O` (stereo not given), the outcome was inactive.

`CCOC(=O)C1=NOC(c2ccccc2)(c2ccccc2)C1`: the outcome was inactive.

`CCC[Si](OC)(OC)OC`: the result was inactive.

Consider `CCCCC(CC)COC(=O)/C=C/c1ccc(OC)cc1` (stereo not given), for which the result was inactive.

For the compound `CCCCCCCCCCCCCCCCCCOS(=O)(=O)O`, the AC50 is 33.4 µM (active).

With `COc1ccc(C(=O)/C(Br)=C\C(=O)O)cc1`, the call was inactive.

Turning to `CC(=O)OCCc1ccccc1`, the compound was called inactive.

As to `CCCCCCOc1ccc(N)cc1`, the outcome was inactive.

In the case of `OCCCc1ccccc1`, the outcome was inactive.

For the compound `CCC1COC(=O)O1` (stereo not given), the compound was classed as inactive.

Regarding `O=C(O)/C=C/c1ccccc1`, the compound was classed as inactive.

`CCCCCCOC(=O)CCCCC(=O)OCCCCCC`: the compound was classed as inactive.

As for `Cc1ccc(S(=O)(=O)N=C=O)cc1`, the compound was classed as inactive.

On to `CC(C)(O)Cc1ccccc1`, for which the result was inactive.

For `CCOC(=O)/C=C\C(=O)OCC`, the result was inactive.

Consider `COc1nccnc1CC(C)C`, for which the result was inactive.

As to `CCOC(=O)C1=NN(c2ccc(Cl)cc2Cl)C(C)(C(=O)OCC)C1` (stereo not given), the outcome was inactive.

On to `C=CC(=O)O[C@H]1C[C@@H]2CC[C@@]1(C)C2(C)C`, for which the call was inactive.

`Nc1ccc(O)c([N+](=O)[O-])c1`: the compound was classed as inactive.

For the compound `Oc1c(Cl)cc(Cl)c(Cl)c1Cl`, the result was inactive.

`C=C(C)C(=O)OCCOC(=O)C(=C)C`: the outcome was inactive.

Values taken from PubChem BioAssay (EPA / NIEHS).
